USP17 block: inhibitors of human USP17 deubiquitinase; A8MUK1; purified USP17, Ub-rhodamine cleavage fluorescence, 3 h; inhibition, % at 50 µM; hit rate 6.5% among 47,000
USP28 inh: human USP28 deubiquitinase inhibition. purified USP28, Ub-rhodamine cleavage fluorescence, 30 min. inhibition, % at 25 µM. hit rate 3% among 47,000. AID 1645857
USP7 block: inhibitors of human USP7 deubiquitinase | Q93009 | purified USP7, Ub-rhodamine cleavage fluorescence | AID 1645854 | hit rate 0.3% among 47,000 | inhibition, % at 20 µM
USP30 block: inhibitors of human USP30 deubiquitinase; Q70CQ3; AID 1645860; hit rate 5.3% among 47,000; inhibition, % at 25 µM; purified USP30, Ub-rhodamine cleavage fluorescence
USP10 inh: inhibitors of human USP10 deubiquitinase; inhibition, % at 20 µM; hit rate 1.1% among 47,000; purified USP10, Ub-rhodamine fluorescence, 60 min; Q14694
Target sequence (Q14694 whole entry, looked up): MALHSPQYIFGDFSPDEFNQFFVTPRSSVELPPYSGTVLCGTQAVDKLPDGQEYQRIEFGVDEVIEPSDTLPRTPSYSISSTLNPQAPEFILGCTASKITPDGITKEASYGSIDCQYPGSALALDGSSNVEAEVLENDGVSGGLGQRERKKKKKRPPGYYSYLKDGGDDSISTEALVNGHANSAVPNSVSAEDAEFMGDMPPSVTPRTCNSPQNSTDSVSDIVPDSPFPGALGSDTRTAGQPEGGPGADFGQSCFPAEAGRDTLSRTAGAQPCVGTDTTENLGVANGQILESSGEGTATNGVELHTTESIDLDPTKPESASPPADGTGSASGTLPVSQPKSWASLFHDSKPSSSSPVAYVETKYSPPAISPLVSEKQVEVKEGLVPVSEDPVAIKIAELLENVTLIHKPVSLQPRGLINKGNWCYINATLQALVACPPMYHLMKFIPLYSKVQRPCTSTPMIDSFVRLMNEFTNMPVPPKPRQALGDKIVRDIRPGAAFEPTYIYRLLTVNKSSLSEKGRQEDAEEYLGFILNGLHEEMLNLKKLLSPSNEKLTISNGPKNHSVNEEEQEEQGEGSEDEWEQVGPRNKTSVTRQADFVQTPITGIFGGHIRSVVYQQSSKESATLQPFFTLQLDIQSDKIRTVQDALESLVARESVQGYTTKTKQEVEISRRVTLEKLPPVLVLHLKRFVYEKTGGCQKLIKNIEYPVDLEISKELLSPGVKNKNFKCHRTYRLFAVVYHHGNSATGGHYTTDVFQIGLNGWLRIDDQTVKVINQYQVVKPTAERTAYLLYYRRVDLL
USP8 block: inhibitors of human USP8 deubiquitinase; P40818; purified USP8, Ub-rhodamine cleavage fluorescence, 30 min; inhibition, % at 20 µM; hit rate 4.2% among 47,000
Large screens that a line does not name were inactive. Compounds with a hit are over-represented: about 13% of the library has one in this group of screens. Rule as the data show it: active = inhibition above about 30%; inactive = the rest.

Fc1ccc(Cc2nc(-c3ccn4cnnc4c3)no2)cc1	USP28 inh 35.6
COC(=O)C[C@@H]1CCNC[C@@H]1CC1=NCCc2ccccc21	none
O=C(NCc1ccccc1F)c1c(O)c2cnn(Cc3ccccc3)c2[nH]c1=O	USP17 block 32, USP8 block 80
COc1ccc(NC(=O)Cc2ccccc2F)cc1S(=O)(=O)N1CCCCC1	none (no result: USP17 block)
COc1ccc(-c2nc3ccccc3c3nnc(SC(C)C(=O)NC4CC4)n23)cc1 (centres undefined)	none
CCOC(=O)N1CCC(NC(=O)c2cc(C(=O)Nc3ccc(S(=O)(=O)N4CCCCC4)cc3)ccc2CO)CC1	USP17 block 77, USP28 inh 42, USP30 block 79, USP10 inh 32
COc1ccc(C)cc1NC(=O)c1ccc(-n2nnnc2SC)cc1	USP17 block 73, USP30 block 52
COc1ccc(NC(=O)Nc2ccc3nc4n(c(=O)c3c2)CCCC4)cc1OC	USP28 inh 31
Cc1cccc(NC(=O)CSc2nnc(-c3n[nH]c4c3CCC4)n2N)c1C	USP17 block 67, USP30 block 38, USP8 block 51
Cc1ncc(C(=O)N2CCN(Cc3ccccc3)C(C(N)=O)C2)cn1 (centres undefined)	none
Cc1ccc(NC(=O)NCc2nnnn2-c2ccccc2)cc1	none
O=C(Nc1ccc(S(=O)(=O)N2CCCC2)cc1)c1ccc(N2CCCC2=O)cc1	none
COc1ccc(OC)c(NC(=O)c2ccc(-n3nnnc3SC)cc2)c1	USP17 block 80
Cc1cccc(N2CCN(C(=O)Cn3c(=O)[nH]c4ccccc4c3=O)CC2)c1C	none
O=C(Nc1ccc(OC(F)(F)F)cc1)Nc1ccc2ccccc2n1	none
COc1ccc2c(c1)c(C(=O)CSc1nc(C)nc3c1oc1ccccc13)c(C)n2C	none
O=C(Nc1cnc(N2CCCC2)nc1)Nc1ccccc1Cl	none
CC1CCN(C(=O)c2ccc(-n3cc(CNC(=O)C(C)C)cn3)cc2)CC1	none
Cc1ccccc1NC(=O)CC1C(=O)N(CC2CCCO2)c2nc3ccccc3n21 (centres undefined)	none
O=C(Cn1cnc2cc3c(cc21)OCCCO3)NCCc1ccccc1	none
CCCC(C)NC(=O)c1ccccc1-c1ccc(C(F)(F)F)cc1 (centres undefined)	none
O=C(CC1CCOCC1)N1CCCC(c2ccc3cn[nH]c3n2)C1 (centres undefined)	none
CC(C)(C)c1cc(NC(=O)c2cccc(Cl)c2)no1	none
COc1ccc(CCn2c(=O)[nH]c3cc(C(=O)NCc4ccco4)ccc3c2=O)cc1OC	USP8 block 42.3
CCCCn1c(SCC(=O)c2c[nH]c3ccccc23)nnc1-c1ccc(OC)cc1	none
O=S(=O)(c1ccc(F)cc1)N1CCN(c2cnn3cnnc3c2)CC1	none
CCn1nnc(NCc2ccccc2OCc2ccc(Cl)cc2)n1	none
O=C(COC(=O)C(Cc1c[nH]c2ccccc12)NC(=O)c1ccccc1Cl)Nc1cc(F)ccc1F (centres undefined)	USP17 block 31.7
Cc1noc(-c2ccnc(-n3ncc(C(=O)N(C)Cc4ccccc4)c3C)c2)n1	none
CCCCC[C@H](O)/C=C/C=C/CCCCCCCC(=O)O	none
CN[C@H]1CC2(CCN(C(=O)CCCn3cccn3)CC2)OC[C@]1(C)O	USP28 inh 79
CNc1nc(C2CCCN2C(C)=O)nc2c1CCN(S(=O)(=O)c1ccccc1Cl)C2 (centres undefined)	none
O=C(NC1CCS(=O)(=O)C1)c1ccc(N2CCOc3ccc(Cl)cc32)s1 (centres undefined)	USP17 block 40
Cc1nc2ccc(C(=O)N3CCCC(c4ccn[nH]4)C3)cc2[nH]1 (centres undefined)	none
CN(CC(=O)Nc1nc(-c2ccc3c(c2)CCN3C(=O)CC(C)(C)C)cs1)C1CCCCC1	none
COc1ccccc1CN(CCCn1ccnc1)CC1CCOC1 (centres undefined)	USP8 block 36
COc1ccc(-c2cnn3c2NC(=O)CC3C(=O)Nc2ccc3c(c2)OCO3)cc1 (centres undefined)	none
N#Cc1ccccc1NC(=O)c1cc2c(s1)-c1ccccc1S(=O)(=O)C2	USP17 block 72.3, USP28 inh 87.6, USP30 block 82.9, USP10 inh 48.7
CC(=O)c1ccc(NC(=O)COC(=O)c2c[nH]c3ccccc23)cc1	USP17 block 34 (no result: USP28 inh, USP30 block)
COc1ccc(-c2nc(Cn3nnc(C(=O)Nc4ccc(C)cc4C)c3N)c(C)o2)cc1	USP30 block 57.2
O=C(Nc1cccc(F)c1)c1c(O)c2cnn(Cc3ccccc3)c2[nH]c1=O	USP8 block 61
COc1cccc(-c2nc(CC(=O)NCc3ccc(C(=O)O)cc3)cs2)c1OC	none
COC(=O)c1ccc(C(=O)OC)c(NC(=O)c2nn(-c3ccccc3)c(=O)cc2OC)c1	USP17 block 37
COCCN1CCn2c(nc3cc(NC(=O)C4CCCCC4)ccc32)C1	none
COc1ccc(-c2ocnc2C(=O)Nc2ccc(C)c(F)c2)cc1OC	none
Cc1cccc(CN2CCC3(CC2)CN(c2cncnc2)C(=O)CO3)n1	none
COc1ccccc1NC(=O)c1cc(S(=O)(=O)N2CCCCC2)c(C)n1C	none
O=C(Oc1ccc(-n2cnnn2)cc1)c1ccc(Br)cc1	none
CCn1c(=O)c2sccc2n2c(CCC(=O)N3CCC(Cc4ccccc4)CC3)nnc12	none
CC(C)(C)c1ccc(Nc2nc(-c3cccnc3)nc3ccccc23)cc1	none
O=C(NCc1ccccc1F)C1(Cc2ccccc2-c2cccnc2)CCOCC1	none
Cc1cccc(OCc2cc(-c3ccccc3)no2)c1C	USP28 inh 48
O=S(=O)(c1cccc(F)c1)N1CCc2nc3ccccc3n2CC1	USP17 block 90.7
C=C1CCC[C@]2(C)C[C@H]3OC(=O)C(CNCCc4ccc(OC)c(OC)c4)[C@H]3CC12 (some centres undefined)	USP30 block 46
COc1cccc(CNC(=O)C2=Cc3cccc(OC)c3OC2)c1	USP28 inh 60.2
O=C(NCc1ccc2c(c1)OCO2)c1[nH]nc2c1COc1ccccc1-2	USP17 block 60, USP28 inh 31, USP30 block 39, USP8 block 54 (no result: USP7 block)
COc1ccc(-n2c(COc3cccc4c3OC(C)(C)C4)nc3ccccc32)cc1	none
CCOc1ccccc1NC(=O)NC1Cc2ccccc2C1	none
O=S1(=O)C[C@@H](N2CCN(c3ccccn3)CC2)[C@H](S(=O)(=O)c2ccccc2)C1	none (no result: USP28 inh, USP30 block)
COc1ccc(-c2nc(Cn3nnc(C(=O)Nc4ccc(C)c(C)c4)c3N)c(C)o2)cc1	USP17 block 79.8
C1CN(c2nnn(CC3CC3)n2)CCO1	none
CCOC(=O)Cn1c(=O)c(C(=O)NC(=O)OCC)cn(Cc2cccs2)c1=O	USP30 block 31
CN(C)c1ncc(C2Nc3cc(Cl)ccc3C3=NCCN32)cn1 (centres undefined)	none (no result: USP7 block)
COc1ccc(N2CCN(C3=NC(CC(=O)Nc4ccccc4)C(=O)N3)CC2)cc1 (centres undefined)	USP17 block 36.1, USP8 block 36.4
O=C(Cc1ccc(-n2c(=O)[nH]c3ccccc3c2=O)cc1)N1CCN(c2ccccc2)CC1	none
